Reference: PubChem BioAssay AID743060 (The Scripps Research Institute Molecular Screening Center, 2013)

experiment: inhibitors of T. brucei MetRS aminoacylation, late-stage follow-up, biochemical, radioactivity, round 1 (AID 743060); settings: purified enzyme, radiolabel aminoacylation, scintillation, 2 h; at 1 µM; stronger effect = higher value

SMILES | inhibition
COc1ccc2[nH]c3nc(SCC(=O)Nc4ccc5c(c4)OCO5)nnc3c2c1 | 63.4%
CC(C)(C)[C@H]1C=C(C(=O)NCc2nc3ccccc3[nH]2)O[C@@H](OCc2ccc(CO)cc2)C1 | 21.6%
CCOC(=O)N1CCC(Nc2c(Nc3ccc(F)cc3)c(=O)c2=O)CC1 | 28.4%
O=C(NNC(=O)c1cc(-c2ccc(Cl)c(Cl)c2)nc2ccccc12)Nc1ccccc1 | 59.7%
CCC(=O)c1cn(CC(=O)Nc2cccc(C(F)(F)F)c2)c2ccccc12 | -3.8%
COc1ccc(CCN(C(=O)c2cccc(F)c2)C2CC(=O)N(c3ccc(Br)cc3)C2=O)cc1 (centres undefined) | -5.29%
O=C(NNC(=O)c1ccc(-n2cncn2)c([N+](=O)[O-])c1)c1ccc(Cl)cc1 | 7.36%
O=C(Cn1cc(C(=O)COc2ccccc2)c2ccccc21)Nc1cccc(C(F)(F)F)c1 | -5.73%
Cc1ccc(NC(=O)CN(C)C(=O)CCSc2ccc(F)cc2)cc1 | -1.05%
O=C(CC=NOCc1ccc([N+](=O)[O-])cc1)Nc1ccc(Br)cc1 | 32.2%
COc1ccccc1-n1c(SCC(=O)Nc2ccc(Cl)cc2)nc(O)c(Cc2ccccc2)c1=O | 2.04%
O=C(NCc1nc2ccccc2[nH]1)C1=C[C@@H](C2CC2)C[C@@H](OCc2ccc(CO)cc2)O1 | 52.8%
O=C(NCc1nc2ccccc2[nH]1)C1=C[C@H](c2csc3ccccc23)C[C@H](OCCCCO)O1 | 71.1%
O=C(NCCc1nc2ccccc2[nH]1)c1ccc(Cl)c([N+](=O)[O-])c1 | 89.8%
CCc1ccc2[nH]c3nc(SCC(=O)NCc4cccc(OC)c4)nnc3c2c1 | 4.75%
CC(=O)c1cn(CC(=O)Nc2cccc(C(F)(F)F)c2)c2ccccc12 | 20.1%
CNC(=S)N(CCc1ccccc1)C1CC(=O)N(c2ccc(Br)cc2)C1=O (centres undefined) | 96.6%

SMILES | inhibition
O=C(NCCc1nc2ccccc2[nH]1)c1c(F)cccc1F | 2.62%
O=C(NCc1nc2ccccc2[nH]1)C1=C[C@H](c2ccc(Br)cc2)C[C@H](OCCCCO)O1 | 51.6%
O=C(NCc1nc2ccccc2[nH]1)C1=C[C@@H](c2csc3ccccc23)C[C@@H](OCCCCO)O1 | 20.6%
CC(C)c1nc2ccc(C(=O)N(C)CCc3nc4ccc(F)cc4[nH]3)cc2o1 | -1.99%
CN(CC(=O)Nc1ccc(Cl)cc1)C(=O)c1ccc(-n2cncn2)c([N+](=O)[O-])c1 | 38%
Cc1ccc(C(=O)NCCc2nc3ccccc3[nH]2)cc1C | -10.8%
O=C(Cn1cc(C(=O)c2ccccc2)c2ccccc21)Nc1cccc(C(F)(F)F)c1 | 22%
O=C1CC(SCc2nc3ccccc3[nH]2)C(=O)N1c1cccc(Cl)c1 (centres undefined) | 19.7%
O=C(Cn1cnc2ccccc21)Nc1cccc([N+](=O)[O-])c1 | 44.9%
Cc1cccc2[nH]c(C3CCCN(C(=O)c4cccc5cccnc45)C3)nc12 (centres undefined) | -3.03%
O=C(NCc1nc2ccccc2[nH]1)C1=C[C@H](c2ccccc2)C[C@H](OCc2ccc(CO)cc2)O1 | 7.32%
CN(Cc1cc(Cl)cc(Cl)c1)[C@H]1C[C@H]2c3[nH]c4ccccc4c3CCN2C(=O)[C@H]1CO | 95.1%
O=C1[C@@H]2Cc3c([nH]c4ccccc34)C(c3cccc([N+](=O)[O-])c3)N2C(=O)CN1CCCO (some centres undefined) | 63.2%
O=C(NCCc1nc2ccccc2[nH]1)c1ccc(Cl)cc1 | 20.1%
CCCCCCCCCC1NC(C(=O)O)Cc2c1[nH]c1ccccc21 (centres undefined) | 64.7%
O=C(N/C(=C\c1cccnc1)c1nc2ccccc2[nH]1)c1cccc(Br)c1 | 14.4%
CN1CC(=O)N2C(c3cccc([N+](=O)[O-])c3)c3[nH]c4ccccc4c3C[C@H]2C1=O (some centres undefined) | 57.7%
